From PubChem BioAssay (NCATS)
Inconclusive results are not listed. Activity calls are given as the source filed them. Unless noted, the call rests on the fitted dose curve; in most records, active means well fitted curve in either direction with a large enough effect (not every such curve was filed as active); inconclusive means small, poorly fitted or top-dose-only effect, or another doubt; inactive means flat fitted curve, though single readings scatter.

Tests used:
[1] = AP1 Signaling Pathway (AID 357); settings: ME-180 AP-1-bla reporter, EGF-induced, beta-lactamase ratio, 5 h; at 17.2 µM (top of the series) unless noted; further: on the % scale 0 is the no-effect control and ±100 the full control effect
Procedure, shortened: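 AP-1-bla ME-180 cells with beta-lactamase reporter under AP-1 response element, stimulated with EC50 EGF; compounds titrated, 5 hours at 37 degrees Celsius. CCF4 read at 460/530 nm ratio; positive and negative modulators judged by AC50.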

[2] = NFAT Signaling Pathway (AID 444); settings: Jurkat NFAT-bla M1, carbachol, beta-lactamase ratio, 5 h; at 17.2 µM (top of the series) unless noted;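 further: carbachol stimulus at about its EC50 of 1 µM final; on the % scale 0 is the no-effect control and ±100 the full control effect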
Procedure, shortened: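 Jurkat cells with NFAT-driven β-lactamase reporter and co-expressed M1 receptor, stimulated with carbachol (final 1 uM, ~EC50), compound titration, 5 h at 37 °C. CCF4 loaded 1 h at RT; 460/530 nm ratio gave %activity and AC50.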

[3] = Stat Signaling Pathway (AID 446); settings: ME-180 SIE beta-lactamase reporter, IL-6 stimulated, 5 h; at 17.2 µM (top of the series) unless noted;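 further: ME-180 cervical cancer cells given 40 pM IL-6 alongside compound; SIE-controlled beta-lactamase reporter measured as 460/530 nm FRET emission ratio; on the % scale 0 is the no-effect control and ±100 the full control effect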
Procedure, shortened: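 ME-180 SIE-bla cells; overnight plating; cpd + IL-6 40 pM, 5 h, 37 C; LiveBLAzer 2.5 h RT; 460/530 nm emission ratio. Normalized to 300 pM IL-6 and 125 nM JAK inhibitor controls.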

[4] = biological target: Glucocorticoid receptor (Homo sapiens) (UniProt P04150); experiment: GR-GFP Redistribution (AID 450;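 active means compounds whose dose series gives a full or clear partial fitted curve of increased nuclear translocation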; further: potency means the concentration at half of the fitted maximal effect)
[5] = biological target: Glucocorticoid receptor (Homo sapiens) (UniProt P04150); experiment: GR-EFC Redistribution (AID 451; calls by dose curve; further: potency means the concentration at half of the fitted maximal effect); settings: CHO-K1 GR-EFC translocation, beta-gal luminescence, 2 h
Procedure, shortened: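 CHO-K1 cells expressing nuclear EA and GR-ED fragments of b-gal; compounds titrated up to 46 uM final, 2 h at 37 C. GR nuclear translocation read as complemented b-gal luminescence after 1 h RT detection.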

[6] = biological target: Mitogen-activated protein kinase 10 (Mus musculus) (UniProt Q61831); experiment: JNK3 AlphaScreen Assay (AID 530);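 further: kinase came from lysate of stimulated human HepG2 cells; signal reports phosphorylation of biotinylated GST-cJun 1-79 at Ser73 with 10 µM ATP; on the % scale 0 is the no-effect control and ±100 the full control effect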
Procedure, shortened: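 qHTS format: compounds tested as titrations against IL-1beta/TNF-alpha-activated HepG2 lysate JNK3 with biotin-GST-cJun substrate and 10 uM ATP at room temperature. Loss of anti-phospho-cJun AlphaScreen signal indicates inhibition.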

[7] = qHTS Assay for Identification of Small Molecule Antagonists for NFkB Signaling Pathway (AID 895; active means well fitted inhibition curve with a large enough effect in the signal ratio, with a control signal flat, not every such curve was filed as active; the % refers to the signal ratio; further: on the % scale 0 is the no-effect control and ±100 the full control effect)
Procedure, shortened: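 ME-180 NFkB-bla cells (beta-lactamase under NFkB response element), plated overnight, treated with compound then 10 pM TNF alpha (about EC50) for 5 hrs at 37 C. LiveBLAzer FRET read at 460/530 nm emission, 405 nm excitation.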

[8] = qHTS Assay for Identification of Small Molecule Agonists for Hypoxia Response Element Signaling Pathway (AID 914; active means well fitted activation curve with a large enough effect in the signal ratio, with a control signal flat, not every such curve was filed as active; the % refers to the signal ratio; further: % of control where 0% means no effect); settings: ME-180 (cervical carcinoma) HRE-bla reporter, beta-lactamase ratio, CoCl2, 17 h; activation: active compounds read high
Procedure, shortened: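 HRE-bla ME-180 assay for agonist-like enhancement of an EC50 CoCl2 stimulus: 17 h at 37 degrees Celsius, CCF4 for 2.5 h, ratiometric 460/530 nm signal converted to %Activity and fitted to AC50.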

[9] = qHTS Assay for Identification of Small Molecule Agonists for Thrombopoietin (TPO) Signaling Pathway (AID 917; active means well fitted curve in the direction sought with a large enough effect; an effect the other way counts as inactive or inconclusive; further: on the % scale 0 is the no-effect control and ±100 the full control effect)
Procedure, shortened: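 Murine Ba/F3 cells expressing human TPO receptor and GPIIb-promoter luciferase, IL-3-starved overnight, given compound plus TPO at 26 pM (EC50). After 24 h at 37 C, 5% CO2, luminescence read.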

[10] = biological target: Muscarinic acetylcholine receptor M1 (Rattus norvegicus) (UniProt P08482); experiment: qHTS Assay for Antagonists of Acetylcholine Muscarinic M1 Receptor: Kinetic Measurement of Intracellular Calcium Response (AID 943; active means well fitted curve in the direction sought with a large enough effect; an effect the other way counts as inactive or inconclusive;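 further: Fluo-4 calcium signal as peak divided by basal fluorescence over 4 min; nearly all actives have a fitted effect of over 75% in size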)
Procedure, shortened: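 CHO cells stably expressing rat M1 were loaded with no-wash Fluo-4 dye for 1 h at 37C, pre-incubated 10 min with compound, then challenged with EC80 carbachol (100 nM final); kinetic calcium read 4 min, peak/basal ratio.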

[11] = biological target: Muscarinic acetylcholine receptor M1 (Rattus norvegicus) (UniProt P08482); experiment: qHTS Assay for Antagonists of Acetylcholine Muscarinic M1 Receptor: Measurement of IP-One Response (AID 944; active means well fitted curve in the direction sought with a large enough effect; an effect the other way counts as inactive or inconclusive; further: nearly all actives have a fitted effect of over 75% in size)
Procedure, shortened: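 CHO cells expressing rat M1 receptor, recovered overnight, were pre-incubated 10 min with compound, then stimulated 30 min with carbachol at EC80 (200 nM) in LiCl-containing buffer, pH 7.4. IP1 accumulation was read by HTRF (620/665 nm).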

[12] = biological target: Pyruvate kinase (Leishmania mexicana) (UniProt Q27686); experiment: qHTS Validation Assay for Inhibitors of Leishmania Mexicana Pyruvate Kinase (AID 945; active means well fitted curve in the direction sought with a large enough effect; an effect the other way counts as inactive or inconclusive;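 further: 0% = DMSO only neutral control wells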)
Procedure, shortened: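 Eight-point qHTS titrations; enzyme 0.2 nM LmPYK (E451W mutant); substrates 0.5 mM PEP, 0.1 mM ADP; 7 mM MgCl2; 1 h room temperature; PKLight luminescence normalized to neutral control.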

[13] = biological target: Pyruvate kinase PKM (Homo sapiens) (UniProt P14618); experiment: qHTS Assay for Activators of Human Muscle Pyruvate Kinase (AID 954; active means well fitted curve in the direction sought with a large enough effect, not every such curve was filed as active;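 further: 0% = uninhibited enzyme and -100% = no enzyme or full thiadiazolimine inhibition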)
Procedure, shortened: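 Luminescence from a luciferase ATP-detection/stop reagent reported PKM2 activity. Reactions contained 0.1 nM purified human enzyme, 0.5 mM PEP, 0.1 mM ADP and 7 mM MgCl2 at pH 7.2, run 1 h at RT.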

[14] = biological target: Alpha-galactosidase A (Homo sapiens) (UniProt P06280); experiment: Counterscreen for Glucocerebrosidase Inhibitors: qHTS Assay for Human alpha-Galactosidase at pH 4.5 (AID 992; active means well fitted curve in the direction sought with a large enough effect; an effect the other way counts as inactive or inconclusive; further: 0% is about no effect)
Procedure, shortened: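 Enzyme at 2 nM final was combined with compound (0.7 nM to 77 uM) and 80 uM 4-methylumbelliferyl alpha-D-galactopyranoside in 50 mM citric acid, 0.005% Tween-20, pH 4.5. After 20 min at room temperature, fluorescence was read (Ex 365/Em 440 nm); AC50 came from Hill fits.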

[15] = biological target: alpha-glucosidase (Oryza sativa, rice) (UniProt Q653V4); experiment: Counterscreen for Glucocerebrosidase Inhibitors: qHTS Assay for Rice alpha-Glucosidase at pH 5.0 (AID 997; active means well fitted curve in the direction sought with a large enough effect; an effect the other way counts as inactive or inconclusive;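 further: 0% = full activity with enzyme and -100% = basal without enzyme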)
Procedure, shortened: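 Rice alpha-glucosidase (4 nM final) with 400 uM 4-methylumbelliferyl-alpha-D-glucopyranoside in citrate buffer pH 5.0, 20 min at room temperature, stopped at pH 10; fluorescence 365/440 nm, compounds 0.7 nM–77 uM, AC50 from Hill fits.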

[16] = biological target: 3',5'-cyclic-AMP phosphodiesterase 4B (Homo sapiens) (UniProt Q07343); experiment: qHTS Assay for Inhibitors of PDE-IV (AID 607; active means well fitted activation curve with a large enough effect in the main read-out, with a control signal flat, not every such curve was filed as active; further: % of control where 0% means no effect)
Procedure, shortened: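 ACTOne HEK293 cells carry a modified cAMP-gated CNG channel and express endogenous PDE4; plated 1000 cells/well, compounds up to 22.9 uM final. Membrane-potential dye fluorescence (ex 535/em 590) was read; parental cells received 10 uM forskolin + 100 uM RO 20-1724.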

[17] = Confirmation and Secondary Assay for Modulators of Hemoglobin Beta Chain Splicing at IVS2 654 locus (AID 910; active means well fitted curve in the direction sought with a large enough effect; an effect the other way counts as inactive or inconclusive;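 further: HeLa cells stably carrying EGFP split by mutant beta-globin IVS2-654 intron; % of control where 0% means no effect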)
Procedure, shortened: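 HeLa cells stably expressing EGFP interrupted by β-globin IVS2-654 intron, seeded overnight in Opti-MEM/2% FCS, then treated 2 days at 37 °C. Restored splicing read as total peak GFP intensity per well by laser scanning cytometry (488 nm excitation, 500–520 nm emission); 500 nM antisense PNA as control.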

[18] = Confirmation and Secondary Assay for Modulators of Hemoglobin Beta Chain Splicing at IVS2 705 locus (AID 930; active means well fitted curve in the direction sought with a large enough effect; an effect the other way counts as inactive or inconclusive;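 further: HeLa cells stably expressing the EGFP-705 splicing reporter; GFP fluorescence per well restored by corrected splicing of the IVS2-705 intron in EGFP; % of control where 0% means no effect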)
Procedure, shortened: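 HeLa IVS2-705 EGFP reporter cells, 500/well, compound 2 d at 37C; correct splicing yields fluorescent EGFP. Control: 500 nM antisense PNA. Read-out: total peak GFP intensity.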

Muscarinic acetylcholine receptor M1 (Rattus norvegicus), sequence (P08482 whole entry, looked up): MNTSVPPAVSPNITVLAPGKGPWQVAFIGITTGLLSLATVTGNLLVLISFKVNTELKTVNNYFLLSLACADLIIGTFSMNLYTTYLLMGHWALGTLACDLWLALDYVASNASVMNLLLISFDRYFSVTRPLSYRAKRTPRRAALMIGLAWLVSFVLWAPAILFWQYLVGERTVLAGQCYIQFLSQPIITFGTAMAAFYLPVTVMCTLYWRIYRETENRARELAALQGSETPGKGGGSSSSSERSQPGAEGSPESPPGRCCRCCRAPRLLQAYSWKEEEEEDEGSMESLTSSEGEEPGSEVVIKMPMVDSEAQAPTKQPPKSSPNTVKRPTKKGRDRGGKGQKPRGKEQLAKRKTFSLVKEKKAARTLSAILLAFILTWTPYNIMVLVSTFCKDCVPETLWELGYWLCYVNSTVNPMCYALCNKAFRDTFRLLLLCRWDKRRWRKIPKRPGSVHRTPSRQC
Glucocorticoid receptor (Homo sapiens), sequence (P04150 whole entry, looked up, the tested form may be a part): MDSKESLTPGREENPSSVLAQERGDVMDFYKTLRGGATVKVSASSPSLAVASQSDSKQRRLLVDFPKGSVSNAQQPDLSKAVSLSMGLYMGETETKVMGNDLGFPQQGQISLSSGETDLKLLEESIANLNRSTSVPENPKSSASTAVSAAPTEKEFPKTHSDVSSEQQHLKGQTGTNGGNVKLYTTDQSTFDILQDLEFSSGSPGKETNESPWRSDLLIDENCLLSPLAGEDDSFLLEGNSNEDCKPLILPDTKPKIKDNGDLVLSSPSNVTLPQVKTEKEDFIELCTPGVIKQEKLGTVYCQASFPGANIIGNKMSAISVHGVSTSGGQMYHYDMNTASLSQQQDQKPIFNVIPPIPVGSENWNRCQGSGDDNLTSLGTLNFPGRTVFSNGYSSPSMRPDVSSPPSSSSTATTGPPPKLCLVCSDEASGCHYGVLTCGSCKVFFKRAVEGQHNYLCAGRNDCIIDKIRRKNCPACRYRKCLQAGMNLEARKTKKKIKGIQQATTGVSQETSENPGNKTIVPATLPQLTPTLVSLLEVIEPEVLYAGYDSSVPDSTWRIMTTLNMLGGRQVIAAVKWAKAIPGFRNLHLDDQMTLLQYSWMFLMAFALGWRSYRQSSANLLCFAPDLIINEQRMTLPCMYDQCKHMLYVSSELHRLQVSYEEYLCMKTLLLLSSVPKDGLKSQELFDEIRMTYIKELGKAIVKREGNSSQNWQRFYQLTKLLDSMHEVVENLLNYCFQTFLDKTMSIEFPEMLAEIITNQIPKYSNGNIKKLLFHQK
Pyruvate kinase (Leishmania mexicana), sequence (Q27686 2-499 E452W): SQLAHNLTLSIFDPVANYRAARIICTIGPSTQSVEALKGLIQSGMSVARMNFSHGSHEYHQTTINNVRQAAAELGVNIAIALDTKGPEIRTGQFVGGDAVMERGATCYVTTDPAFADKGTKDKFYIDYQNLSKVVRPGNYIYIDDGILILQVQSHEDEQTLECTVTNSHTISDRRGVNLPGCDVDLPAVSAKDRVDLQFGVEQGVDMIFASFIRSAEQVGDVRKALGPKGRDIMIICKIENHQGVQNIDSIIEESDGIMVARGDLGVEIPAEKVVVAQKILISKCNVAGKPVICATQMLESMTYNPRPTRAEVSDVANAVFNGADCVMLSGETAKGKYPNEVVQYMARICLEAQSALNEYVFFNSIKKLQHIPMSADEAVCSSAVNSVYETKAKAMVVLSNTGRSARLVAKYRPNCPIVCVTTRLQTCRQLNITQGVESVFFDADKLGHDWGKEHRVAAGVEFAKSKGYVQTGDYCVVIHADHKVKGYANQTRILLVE
Pyruvate kinase PKM (Homo sapiens), sequence (P14618 whole entry, looked up): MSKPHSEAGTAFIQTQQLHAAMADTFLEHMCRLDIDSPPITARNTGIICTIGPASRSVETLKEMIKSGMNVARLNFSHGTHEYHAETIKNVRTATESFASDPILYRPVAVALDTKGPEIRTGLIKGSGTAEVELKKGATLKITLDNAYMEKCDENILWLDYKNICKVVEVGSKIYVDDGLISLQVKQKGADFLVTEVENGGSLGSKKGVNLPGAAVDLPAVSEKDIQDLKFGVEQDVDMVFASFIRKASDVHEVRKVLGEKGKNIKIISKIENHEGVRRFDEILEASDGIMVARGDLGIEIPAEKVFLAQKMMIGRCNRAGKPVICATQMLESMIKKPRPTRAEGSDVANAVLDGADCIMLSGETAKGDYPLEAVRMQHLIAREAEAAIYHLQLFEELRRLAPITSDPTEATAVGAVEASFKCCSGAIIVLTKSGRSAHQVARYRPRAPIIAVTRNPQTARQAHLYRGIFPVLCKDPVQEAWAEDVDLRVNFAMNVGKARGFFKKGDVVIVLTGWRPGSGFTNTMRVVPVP
Alpha-galactosidase A (Homo sapiens), sequence (P06280 whole entry, looked up): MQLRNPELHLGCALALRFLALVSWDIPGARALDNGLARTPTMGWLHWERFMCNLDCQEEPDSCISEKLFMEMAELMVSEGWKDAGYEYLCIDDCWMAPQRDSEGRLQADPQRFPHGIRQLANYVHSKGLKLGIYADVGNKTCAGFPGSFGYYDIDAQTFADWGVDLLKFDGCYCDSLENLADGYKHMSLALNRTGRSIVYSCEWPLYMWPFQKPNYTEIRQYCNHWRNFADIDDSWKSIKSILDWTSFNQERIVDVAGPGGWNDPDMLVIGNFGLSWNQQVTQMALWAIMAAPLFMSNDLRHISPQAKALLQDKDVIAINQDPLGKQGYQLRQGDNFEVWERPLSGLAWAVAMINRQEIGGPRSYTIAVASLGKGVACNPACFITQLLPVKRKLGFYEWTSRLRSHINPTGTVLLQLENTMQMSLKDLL
3',5'-cyclic-AMP phosphodiesterase 4B (Homo sapiens), sequence (Q07343 whole entry, looked up): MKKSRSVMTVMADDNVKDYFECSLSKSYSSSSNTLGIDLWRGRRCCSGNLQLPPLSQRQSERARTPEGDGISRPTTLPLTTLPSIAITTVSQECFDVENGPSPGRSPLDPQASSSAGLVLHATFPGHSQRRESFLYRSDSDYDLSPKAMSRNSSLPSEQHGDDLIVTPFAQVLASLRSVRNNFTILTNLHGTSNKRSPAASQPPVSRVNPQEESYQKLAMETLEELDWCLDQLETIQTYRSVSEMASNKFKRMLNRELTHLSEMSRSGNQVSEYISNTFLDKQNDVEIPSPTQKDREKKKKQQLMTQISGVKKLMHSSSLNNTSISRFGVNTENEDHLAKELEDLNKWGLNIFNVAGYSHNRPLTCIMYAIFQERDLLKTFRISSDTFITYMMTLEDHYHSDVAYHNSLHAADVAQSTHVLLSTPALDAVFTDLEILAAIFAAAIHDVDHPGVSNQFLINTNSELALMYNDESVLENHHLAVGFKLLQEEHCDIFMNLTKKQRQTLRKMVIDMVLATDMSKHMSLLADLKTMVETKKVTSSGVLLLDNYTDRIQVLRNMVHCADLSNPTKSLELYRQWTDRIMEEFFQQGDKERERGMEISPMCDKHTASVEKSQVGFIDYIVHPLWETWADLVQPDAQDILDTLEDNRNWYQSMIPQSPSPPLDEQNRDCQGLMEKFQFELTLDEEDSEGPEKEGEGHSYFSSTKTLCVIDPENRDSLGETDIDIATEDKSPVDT

N#Cc1c(N2CCOCC2)nc(-c2ccco2)c2c1CCCC2
inactive: activity change, negative = inhibition [1] 2.51% | activity change, negative = inhibition [2] 4.52% | activity, negative = inhibition [3] 4.59% | Potency [4] > 20.6 µM

O=c1[nH]c(=O)n([C@H]2C[C@H](O)[C@H](CO)O2)cc1/C=C\Br
inactive: activity change, negative = inhibition [1] -6.02% [at 38 µM] | activity change, negative = inhibition [2] 3.97% [at 38 µM] | activity, negative = inhibition [3] 6.62% [at 38 µM] | Potency [4] > 46 µM | Potency [5] > 46 µM | Potency [6] | Potency [7] | activation [8] 0.219% | Potency [9] | Potency [10] | Potency [11] | Potency [12] | outcome [13] | outcome [14] | outcome [15]

O=C(O)c1cc(Cl)cc(Cc2cc(Cl)cc(C(=O)O)c2O)c1O
inactive: activity change, negative = inhibition [1] 10.2% [at 7.69 µM] | activity change, negative = inhibition [2] 10.6% [at 7.69 µM] | activity, negative = inhibition [3] -2.39% [at 7.69 µM] | Potency [4] > 46 µM | Potency [5] > 9.22 µM | activity change, negative = inhibition [6] 4.28% [at 11.4 µM] | Potency [16]

N[C@H](Cc1ccc(F)cc1)C(=O)O
inactive: activity change, negative = inhibition [1] 14.8% [at 38 µM] | activity change, negative = inhibition [2] -1.52% [at 38 µM] | activity, negative = inhibition [3] -8.01% [at 38 µM] | Potency [4] > 46 µM | Potency [5] > 46 µM | Potency [6] | Potency [16] | Potency [9] | Potency [12] | outcome [13] | outcome [14] | outcome [15]

Nc1ccn([C@@H]2O[C@@H](CO)[C@@H](O)[C@H]2O)c(=O)n1
inactive: activity change, negative = inhibition [1] 10.7% [at 38 µM] | activity change, negative = inhibition [2] -7.43% [at 38 µM] | activity, negative = inhibition [3] 19% [at 38 µM] | Potency [4] > 46 µM | Potency [5] > 46 µM | Potency [6] | Potency [16] | Potency [17] | Potency [18] | Potency [11] | Potency [12] | outcome [13] | outcome [14] | outcome [15]

Nc1cc(S(N)(=O)=O)ccc1SSc1ccc(S(N)(=O)=O)cc1N
inactive: activity change, negative = inhibition [1] 19.2% [at 7.69 µM] | activity change, negative = inhibition [2] -0.508% [at 7.69 µM] | activity, negative = inhibition [3] -1.82% [at 7.69 µM] | Potency [4] > 46 µM | Potency [5] > 9.22 µM | activity change, negative = inhibition [6] -4.44% [at 11.4 µM] | Potency [16]

CC(=O)S[C@@H]1CC2=CC(=O)CC[C@@]2(C)[C@H]2CC[C@]3(C)[C@H](CC[C@@]34CCC(=O)O4)[C@H]12
inactive: activity change, negative = inhibition [1] 19.8% [at 38 µM] | activity change, negative = inhibition [2] -10% [at 38 µM] | activity, negative = inhibition [3] -9.34% [at 38 µM] | Potency [5] > 46 µM | Potency [16] | Potency [9] | Potency [12] | outcome [13] | outcome [14] | outcome [15]
active: Potency [4] 1.4 µM
